Assay outcomes deposited in PubChem BioAssay by The Scripps Research Institute Molecular Screening Center.
hcDAF-12 act: activates DAF-12 receptor from parasite H. contortus | HEK293 hcDAF-12 lit1-tk-luc reporter, luminescence; 0% DMSO, 100% Δ7-dafachronic acid | activation, % at 6.8 µM | 370,000 tested, 1.4% active | AID 652067;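 active means activation above the mean of all tested compounds plus 3 SD, cut at about 5.5% in these data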
ssDAF12 agonist: S. stercoralis DAF-12 activation, primary screen. HEK293 ssDAF-12/GRIP1 lit1-tk-luc reporter, luminescence; % of 3 µM dafachronic acid response. activation, % at 6.8 µM. 370,000 tested, 1% active. AID 652126;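 active means activation above the mean over all tested compounds plus 3 SD, cut at about 0.9% in these data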
hgDAF-12 ag: activates the H. glycines DAF-12 receptor ligand-binding domain; HEK293 GAL4-hgDAF12 UAS-luciferase reporter, agonist luminescence; normalized to butyrate control; AID 687014; activation, % at 6.8 µM; 370,000 tested, 1.8% active;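 active means activation above a cutoff set at the mean of all screened compounds plus 3 SD, cut at about 10% in these data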
DAX1 inh-1: inhibits human nuclear receptor DAX1; P51843; HEK293 Gal4-DAX1 luciferase reporter, luminescence; inhibition, % at 6.75 µM; 340,000 tested, 0.99% active;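 active means inhibition above the mean over all tested compounds plus 3 SD, cut at about 4.2% in these data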;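 further: inhibition shows as a rise in luminescence from relieved DAX1 repression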
Target sequence (P51843 207-470 limits assumed): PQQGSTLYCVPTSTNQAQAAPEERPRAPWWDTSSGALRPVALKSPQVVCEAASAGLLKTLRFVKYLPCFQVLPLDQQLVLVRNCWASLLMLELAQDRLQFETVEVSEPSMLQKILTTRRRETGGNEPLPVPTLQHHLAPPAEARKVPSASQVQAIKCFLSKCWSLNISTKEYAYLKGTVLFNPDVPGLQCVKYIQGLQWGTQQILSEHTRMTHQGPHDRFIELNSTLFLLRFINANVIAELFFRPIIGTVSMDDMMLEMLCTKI
DAX1 inh-2: inhibitors of DAX1 repression of SF-1 activated StAR promoter | HEK293T StAR-luciferase reporter, SF-1/DAX-1 repression relief | inhibition, % at 6.8 µM | 370,000 tested, 1.1% active;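 active means inhibition above the mean over all tested compounds plus 3 SD, cut at about 3.6% in these data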;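 further: higher inhibition means more luminescence from relief of DAX-1 repression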
LXR ag: counter-screen for hcDAF-12 agonists: agonists of human LXR-beta; shares compounds with hcDAF-12 act; HEK293 Gal4-LXR tk-luc reporter, luminescence, 24 h; normalized: DMSO 0%, positive control 100%; activation, % at 6.8 µM; 3,400 tested, under 10 active;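 active means mean percent activation of the reporter above a cutoff set as the average over tested compounds plus their standard deviation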
Target sequence (P55055 whole entry, looked up, the tested form may be a part): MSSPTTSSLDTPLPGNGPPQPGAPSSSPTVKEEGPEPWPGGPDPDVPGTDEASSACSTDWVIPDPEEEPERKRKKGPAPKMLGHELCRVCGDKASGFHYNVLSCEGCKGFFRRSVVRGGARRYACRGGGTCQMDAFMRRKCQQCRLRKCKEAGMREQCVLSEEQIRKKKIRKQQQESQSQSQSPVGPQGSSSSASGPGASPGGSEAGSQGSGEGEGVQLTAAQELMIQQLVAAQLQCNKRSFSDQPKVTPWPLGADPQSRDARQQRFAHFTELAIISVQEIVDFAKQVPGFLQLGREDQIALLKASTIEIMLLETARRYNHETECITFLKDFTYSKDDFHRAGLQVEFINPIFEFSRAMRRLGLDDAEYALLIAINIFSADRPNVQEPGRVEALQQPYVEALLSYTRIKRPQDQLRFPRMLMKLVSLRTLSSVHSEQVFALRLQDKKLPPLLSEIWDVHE
hcDAF12 conf: hcDAF-12 agonism, confirmation assay; shares compounds with hcDAF-12 act; HEK293 hcDAF-12 lit1-tk-luc reporter, luminescence; % of Δ7-dafachronic acid response; activation, % at 6.8 µM; 3,400 tested, 61% active; AID 743032;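 active means mean activation across triplicate tests above the threshold derived from the earlier primary screen, cut at about 5.5% in these data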
Numbers stand for hits. Only some compounds are listed: those with a hit (about 4.1% of all), similar ones and a draw of the others.

Results for Cc1ccc([N+](=O)[O-])cc1N/C=C/C(=O)c1ccco1 ?
hcDAF-12 act: 8.1; ssDAF12 agonist: inactive; hgDAF-12 ag: inactive; DAX1 inh-1: inactive; DAX1 inh-2: inactive; LXR ag: inactive; hcDAF12 conf: 6.1

How did Cc1ccc(-c2cc(NC(=O)CCl)n(-c3ccccc3)n2)cc1 do in these assays?
hcDAF-12 act: inactive; ssDAF12 agonist: inactive; hgDAF-12 ag: inactive; DAX1 inh-1: inactive; DAX1 inh-2: inactive

What do the screens show for `CCN(CC)c1ccc(/C=N/NC(=O)OC)c(O)c1`?
hcDAF-12 act: inactive; ssDAF12 agonist: inactive; hgDAF-12 ag: inactive; DAX1 inh-1: inactive; DAX1 inh-2: inactive

How did O=C(NNc1nc2c(F)cc(F)cc2s1)c1ccccc1 do in these assays?
hcDAF-12 act: inactive; ssDAF12 agonist: inactive; hgDAF-12 ag: inactive; DAX1 inh-1: inactive; DAX1 inh-2: inactive

What do the screens show for `Nc1cccn2c(-c3ccc(Cl)c(Cl)c3)cnc12`?
hcDAF-12 act: 9.5; ssDAF12 agonist: 1.1; hgDAF-12 ag: inactive; DAX1 inh-1: inactive; DAX1 inh-2: 4.0; LXR ag: inactive; hcDAF12 conf: 13

Results for Cc1ccc(CNC(=S)Nc2ccc3c(c2)c(=O)n(C)n3Cc2cccc(C(F)(F)F)c2)cc1 ?
hcDAF-12 act: inactive; ssDAF12 agonist: inactive; hgDAF-12 ag: inactive; DAX1 inh-2: inactive

How did CCN1CCN(/C=N/c2nc(C)cs2)CC1 do in these assays?
hcDAF-12 act: 6.8; ssDAF12 agonist: inactive; hgDAF-12 ag: inactive; DAX1 inh-1: inactive; DAX1 inh-2: inactive; LXR ag: inactive; hcDAF12 conf: inactive

How did O=C(NCC1CCCO1)c1cc2cc(F)ccc2[nH]1 (stereo not drawn) do in these assays?
hcDAF-12 act: 7.1; ssDAF12 agonist: inactive; hgDAF-12 ag: inactive; DAX1 inh-1: inactive; DAX1 inh-2: inactive; LXR ag: inactive; hcDAF12 conf: inactive

Results for Cc1ccc(F)cc1C(=O)N1CCCC(c2cc(C(=O)NCc3ccc(F)cc3)no2)C1 (stereo not drawn) ?
hcDAF-12 act: inactive; ssDAF12 agonist: inactive; hgDAF-12 ag: inactive; DAX1 inh-2: inactive

What do the screens show for `CCCCn1nnnc1NCc1ccc(OC)c(OC)c1`?
hcDAF-12 act: 8.5; ssDAF12 agonist: inactive; hgDAF-12 ag: inactive; DAX1 inh-1: inactive; DAX1 inh-2: inactive; LXR ag: inactive; hcDAF12 conf: inactive

What do the screens show for `CCc1ccc2c(c1)NC(=O)C2(C)Cc1ccc(C(F)(F)F)o1` (stereo not drawn)?
hcDAF-12 act: inactive; ssDAF12 agonist: inactive; hgDAF-12 ag: inactive; DAX1 inh-2: inactive

What do the screens show for `COc1cccc(CNC2CCC23CCC(C)CC3)c1` (stereo not drawn)?
hcDAF-12 act: inactive; ssDAF12 agonist: inactive; hgDAF-12 ag: inactive

How did CN(C(=O)c1cccc(NC(=O)Cc2ccc(NC(=O)C3CCCN(C(=O)C4CCCCC4)C3)cc2)c1)C1CC1 (stereo not drawn) do in these assays?
hcDAF-12 act: inactive; ssDAF12 agonist: inactive; hgDAF-12 ag: inactive; DAX1 inh-1: inactive; DAX1 inh-2: inactive

How did COC(=O)[C@]12C[C@H](CC(=O)N3CCSCC3)C(=O)N(Cc3ccco3)C1=C[C@H](C(C)(C)C)O[C@@H]2C do in these assays?
hcDAF-12 act: inactive; ssDAF12 agonist: inactive; hgDAF-12 ag: inactive; DAX1 inh-2: inactive

Results for O=C(c1cc(-c2ccc(Cl)c(Cl)c2)on1)N1CCCCCC1 ?
hcDAF-12 act: inactive; ssDAF12 agonist: inactive; hgDAF-12 ag: inactive; DAX1 inh-1: inactive; DAX1 inh-2: inactive

What do the screens show for `CCCCCCCCN1CN2Cc3cc(F)ccc3C2CS1(=O)=O` (stereo not drawn)?
hcDAF-12 act: inactive; ssDAF12 agonist: inactive; hgDAF-12 ag: inactive; DAX1 inh-2: inactive

How did CN/N=C(\Cc1nc2ccccc2[nH]1)c1ccc([N+](=O)[O-])cc1 do in these assays?
hcDAF-12 act: 7.0; ssDAF12 agonist: inactive; hgDAF-12 ag: inactive; DAX1 inh-1: inactive; DAX1 inh-2: inactive; LXR ag: inactive; hcDAF12 conf: 7.8

How did C[C@H](NC(=O)OCc1ccccc1)P(=O)(O)O do in these assays?
hcDAF-12 act: inactive; ssDAF12 agonist: inactive; hgDAF-12 ag: inactive; DAX1 inh-2: inactive

How did Cc1ccc(NC(=O)c2cc3ccccc3o2)cc1Cl do in these assays?
hcDAF-12 act: 8.8; ssDAF12 agonist: inactive; hgDAF-12 ag: 13; DAX1 inh-1: 6.8; DAX1 inh-2: inactive; LXR ag: inactive; hcDAF12 conf: 5.9

What do the screens show for `COc1ccccc1NC(=O)c1oc2ccccc2c1C`?
hcDAF-12 act: 7.0; ssDAF12 agonist: 2.2; hgDAF-12 ag: inactive; DAX1 inh-1: inactive; DAX1 inh-2: inactive; LXR ag: inactive; hcDAF12 conf: 6.7

How did CC(C)c1ccc(NC(=O)c2sccc2-n2cccc2)cc1 do in these assays?
hcDAF-12 act: 11; ssDAF12 agonist: inactive; hgDAF-12 ag: 12; DAX1 inh-1: inactive; DAX1 inh-2: inactive; LXR ag: inactive; hcDAF12 conf: 8.9

How did CC(C)(C)NC(=O)C(c1ccc(O)cc1)N(Cc1ccco1)C(=O)Cn1nnc(-c2cccs2)n1 (stereo not drawn) do in these assays?
hcDAF-12 act: 8.2; ssDAF12 agonist: inactive; hgDAF-12 ag: inactive; DAX1 inh-1: inactive; DAX1 inh-2: inactive; LXR ag: inactive; hcDAF12 conf: inactive

How did CC(=O)Nc1cc(-c2ccccc2)cn2c(-c3ccc(F)c(Cl)c3)cnc12 do in these assays?
hcDAF-12 act: inactive; ssDAF12 agonist: inactive; hgDAF-12 ag: inactive; DAX1 inh-2: inactive

What do the screens show for `Cn1cc([N+](=O)[O-])c(C(=O)N/N=C\c2c[nH]c3ccccc23)n1`?
hcDAF-12 act: 16; ssDAF12 agonist: inactive; hgDAF-12 ag: inactive; DAX1 inh-1: inactive; DAX1 inh-2: inactive; LXR ag: inactive; hcDAF12 conf: inactive

Results for O=C(N/N=C/c1c[nH]c2ccccc12)c1cccc([N+](=O)[O-])c1 ?
hcDAF-12 act: 10; ssDAF12 agonist: inactive; hgDAF-12 ag: inactive; DAX1 inh-1: inactive; DAX1 inh-2: inactive; LXR ag: inactive; hcDAF12 conf: 6.7

What do the screens show for `O=C(Nc1cccc(Cl)c1)O[C@@H]1CC[C@@]23CCCN2C(=O)CCC[C@H]3C1`?
hcDAF-12 act: inactive; ssDAF12 agonist: inactive; hgDAF-12 ag: inactive

How did CC1(C)Nc2ccccc2C(=O)N1c1ccc(Br)cc1 do in these assays?
hcDAF-12 act: 6.8; ssDAF12 agonist: 3.0; hgDAF-12 ag: 13; DAX1 inh-1: 9.2; DAX1 inh-2: inactive; LXR ag: inactive; hcDAF12 conf: inactive

What do the screens show for `O=C(NCCCc1ccccc1)c1ccccc1`?
hcDAF-12 act: inactive; ssDAF12 agonist: inactive; hgDAF-12 ag: inactive; DAX1 inh-1: inactive; DAX1 inh-2: inactive

What do the screens show for `CCCCNC(=O)c1ccc(NC(=O)C2CCCO2)cc1` (stereo not drawn)?
hcDAF-12 act: inactive; ssDAF12 agonist: inactive; hgDAF-12 ag: inactive; DAX1 inh-1: inactive; DAX1 inh-2: inactive
